Compound activity deposited in PubChem BioAssay by several laboratories.
sPLA2-III inh: Blocks human group III sPLA2 activity; hit rate 0.56% among 370,000; Q9NZ20; inhibition, % at 12.2 µM; QFRET BODIPY PC-A2 liposome hydrolysis, fluorescence;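 active means inhibition above mean plus 3 SD of compounds lying within the high and low control bounds, cut at about 19% in these data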;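 further: 0% = median of test compound wells and 100% = no enzyme DMSO wells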
NR3A LBD binder: NR3A (human) ligand-binding domain modulation; hit rate 2.5% among 340,000; Tm shift relative to glycine control, % at 25 µM; NR3A LBD differential scanning fluorimetry, Tm shift; 0% = protein alone, 100% = glycine-bound protein;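 active means melting temperature shift of at least 10% of the positive control shift, at one fixed dose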
UBC9 SUMO inh: blocks human SUMOylation mediated by UBC9 | inhibition, % at 35 µM | P63279 | HTRF SUMOylation assay, SAE1/SAE2 + UBC9, in vitro | hit rate 0.36% among 290,000; in the data active means inhibition above about 50%, passing the limit was not always enough
Target sequence (P63279 whole entry, looked up): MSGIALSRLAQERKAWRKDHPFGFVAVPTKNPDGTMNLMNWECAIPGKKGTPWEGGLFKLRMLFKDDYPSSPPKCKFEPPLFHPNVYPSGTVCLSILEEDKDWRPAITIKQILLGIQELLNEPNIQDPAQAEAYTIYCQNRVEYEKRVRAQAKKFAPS
UBC13 inh: human UBC13 polyubiquitination inhibition | inhibition, % at 20 µM | hit rate 0.47% among 330,000 | UBC13 polyubiquitin chain formation, TR-FRET | P61088; in the data active means inhibition above about 45%, passing the limit was not always enough
Target sequence (P61088 whole entry, looked up): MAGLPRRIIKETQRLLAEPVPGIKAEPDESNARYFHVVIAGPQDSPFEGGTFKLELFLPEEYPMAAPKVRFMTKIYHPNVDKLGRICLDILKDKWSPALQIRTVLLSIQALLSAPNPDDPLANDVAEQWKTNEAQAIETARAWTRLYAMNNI
* = called active by the depositor; . = not tested or not shown. An excerpt weighted towards active compounds, which were near 3.3% of everything screened.

SMILES	sPLA2-III inh	NR3A LBD binder	UBC9 SUMO inh	UBC13 inh
COc1ccc(-c2csc(NC(=O)CN3C(=O)C4CCCCC4C3=O)n2)cc1OC (configuration not stated)	-10.5	11.8*	-3.2	11.0
Cc1ccc2sc(NNC(=O)c3cc(-c4cccs4)nc4ccccc34)nc2c1C	8.9	.	36.5	.
CC(C)Oc1ccc(Oc2ccc(C#C[C@H](C)N3C(=O)c4ccccc4C3=O)cc2)cn1	1.8	.	.	.
CCOc1ccc(C2CC=C(C(=O)O)CN2S(=O)(=O)c2ccc(C)cc2)cc1 (configuration not stated)	-12.5	.	.	.
O=C(N/N=C/c1ccc(-c2ccc(Br)cc2)o1)c1ccc2c(c1)OCO2	-6.7	10.8*	42.1	-14.0
Cn1cccc1C(=O)N1CCN(S(=O)(=O)c2cccc3ccccc23)CC1	-5.8	.	.	.
Cc1ccc2c(c1)C1CS(=O)(=O)N(C3CCCC3)CN1C2 (configuration not stated)	3.4	.	.	.
Cc1cc(=O)[nH]c(SCC(=O)Nc2ccc(F)c(F)c2)n1	-2.7	.	.	.
COc1cc(/C=N/NC(=O)c2cccc(C)c2)ccc1OCC(=O)Nc1ccccc1	-11.2	18.9*	.	-1.1
CCCCNC(=O)C[C@@H]1C(=O)N(CCc2ccc(Cl)cc2)C2=CCCCC[C@]21C(=O)OC	-10.3	.	.	.
Fc1ccc(-c2cc(C(F)(F)C(F)F)[nH]n2)cc1	-12.1	10.3*	2.3	1.3
O=S1(=O)c2ccc(Br)cc2OC[C@H](Cc2ccccc2)N1Cc1cn(CCC2OCCO2)nn1	-8.3	.	.	.
Cc1onc(-c2ccccc2)c1C(=O)NC(=S)NNC(=O)c1ccco1	12.7	-1.5	-51.9	-19.2
COCCCN1C(=O)[C@H](CC(=O)N2CCCC2)[C@]2(C(=O)OC)CCCCC=C12	3.1	.	.	.
CC(=O)c1sc(NC(=O)CCN2C(=O)c3ccccc3C2=O)nc1C	1.2	17.4*	-7.0	3.8
C[C@H]1[C@@H](NC(=O)c2ccc(Cl)c(C(F)(F)F)c2)CC[C@@]23CCCN2C(=O)CCC[C@@H]13	4.4	.	.	.
CCOC(=O)c1ccc(NC(=O)CC2S/C(=N/N=C3/NC(=O)CS3)NC2=O)cc1 (configuration not stated)	-4.1	1.2	-30.7	21.4
CN(Cc1ccccc1)C(=O)OCc1cn(Cc2ccc(C(F)(F)F)cc2)nn1	-10.5	.	.	.
CSc1cccc(NC(N)=O)c1	-1.5	-1.0	-1.4	-1.1
O=C(Nc1ccc(-c2nc3ccccc3[nH]2)cc1)c1c(F)c(F)c(F)c(F)c1F	2.9	16.2*	28.7	4.0
Cc1[nH][nH]c(=O)c1C(c1ccc(-c2ccc(Cl)cc2Cl)o1)c1c(C)[nH][nH]c1=O	.	.	90.8*	.
O=C(Nc1ccc(S(=O)(=O)N2CCCC2)cc1)c1ccc(Cl)nc1	4.5	-1.8	.	-0.1
O=C(CCc1ccccc1)N[C@H]1[C@H](OCc2ccccc2)CCC[C@@]12C(=O)N(Cc1ccccc1)c1ccc(-c3cnccn3)cc12	-19.1	.	.	.
COC(=O)CN1C(=S)N(Cc2ccccc2)C(=O)C1CC(=O)Nc1ccc(Br)cc1 (configuration not stated)	-27.0	18.3*	-21.0	4.1
CC1(C)Cc2nc(NCCCO)c(C#N)cc2CO1	5.1	15.8*	31.3	14.9
SMILES	sPLA2-III inh	NR3A LBD binder	UBC9 SUMO inh	UBC13 inh
O=C(Nc1ccccc1)Nc1ccc2snnc2c1	-27.4	31.9*	18.6	5.8
C(=C\c1nccc2c1[nH]c1ccccc12)/c1ccccc1	-34.4	16.4*	6.3	10.8
Cc1cccc(-c2nnc(SCc3cccc4ccccc34)n2-c2ccc(Cl)cc2)c1	7.6	.	.	.
N#C/C(=C(/O)COC(=O)CSc1ccc2ccccc2c1)c1nc2ccccc2[nH]1	-19.5	20.5*	30.0	-7.7
Cc1ccc2nc(NC(=O)c3ccc(NS(=O)(=O)c4cccs4)cc3)sc2c1	-31.8	33.0*	-11.1	-17.8
CC(=O)c1cccc(NC(=O)c2ccc(NS(C)(=O)=O)cc2)c1	-3.2	-7.2	-12.8	2.9
CC(C)(C)C(=O)NC1CCCCN(Cc2cccc(Cl)c2)C1=O (configuration not stated)	3.5	.	.	.
CC(Oc1ccc(Cl)cc1Cl)c1nc(-c2ccc(NC(=O)c3ccncc3)cc2)no1 (configuration not stated)	-20.6	22.4*	-13.3	26.7
O=C(Nc1ccc(F)cc1)c1ccc(S(=O)(=O)N2CCCC2)cc1	-3.2	-1.2	-2.4	-2.7
O=C(Nn1c(O)c(C=C2N=c3ccccc3=N2)sc1=S)c1ccccc1	-5.6	22.9*	-18.7	-22.9
COc1ccc(Br)cc1CNC(C)c1ccccc1 (configuration not stated)	2.3	21.0*	-26.7	12.5
COc1ccc(-c2cc(C(=O)N/N=C/c3ccc4c(c3)OCO4)c3ccccc3n2)c(OC)c1	5.4	-3.2	20.2	-7.7
CCOC(=O)c1ccc(NC(=S)N2CCSC2c2ccc(Br)cc2)cc1 (configuration not stated)	-1.6	18.2*	8.9	8.8
C=CCn1c(=NC(=O)c2sc3ccccc3c2Cl)sc2cc(S(N)(=O)=O)ccc21	.	15.5*	34.4	2.7
COc1ccc(-c2noc(N3CCCC(C(=O)Nc4ccccc4F)C3)n2)cc1 (configuration not stated)	-0.4	12.8*	5.8	4.2
O=C(CC1CCCC1)N[C@@H](Cc1cccnc1)C(=O)N1CCC[C@H]1C(=O)NCCc1ccccc1Cl	6.8	.	.	.
O=C(NC(=S)Nc1ccccn1)c1ccc([N+](=O)[O-])cc1	13.5	11.1*	1.6	-5.0
COC(=O)Cc1ccc(NC(=S)NNC(=O)c2ccccc2Br)cc1	13.4	2.3	-6.2	0.0
O=C1C2(CCCC13COC(c1ccc(O)cc1)OC3)COC(c1ccc(O)cc1)OC2 (configuration not stated)	-8.7	26.0*	33.2	2.2
Brc1ccc(C=Nc2ccc(Nc3ccccc3)cc2)s1	.	11.8*	0.9	.
CN(CCO)C1CN(Cc2cn(Cc3ccccc3F)nn2)S(=O)(=O)C1 (configuration not stated)	5.0	.	.	.
COc1ccccc1Nc1nc(-c2cccc([N+](=O)[O-])c2)nc2ccccc12	2.6	-3.4	3.0	-3.3
O=C(COc1ccc2ccccc2c1Br)NC(=S)Nc1cccc(CO)c1	-2.5	34.2*	-11.7	-22.7
O=C(Nc1ccc2ccccc2c1)c1cccc([N+](=O)[O-])c1	-7.8	30.3*	-8.7	-0.9
Cc1ccc(C)c(S(=O)(=O)c2c(N)n(/N=C/c3ccco3)c3nc4ccccc4nc23)c1	-10.5	36.1*	92.1	-8.6
SMILES	sPLA2-III inh	NR3A LBD binder	UBC9 SUMO inh	UBC13 inh
O=C1C[C@H](C(=O)Nc2ccc(Cl)cc2)[C@@H](c2ccccc2)O1	-12.3	.	.	.
CCOC(=O)[C@@]12CCCC3=C1N(CCC3)C(=O)[C@H]2CC(=O)NCCCN1CCCC1=O	0.1	.	.	.
COC(=O)c1sc(NC(=O)/C=C/c2ccccc2Cl)nc1C	1.3	18.8*	25.5	-17.3
COc1ccc(N2CCOCC2)c(NC(=O)c2ccc(Br)o2)c1	0.6	12.6*	-2.5	-1.0
CCCCN1C(=N)N([C@@H](C)CN2CCC[C@H]2CN2C(N)=NC[C@H]2CC(C)C)C[C@H]1Cc1ccccc1	4.6	-0.8	.	27.2
CCc1ccc(OCC(=O)NC(NC(=S)Nc2ccc(Cl)cc2)C(Cl)(Cl)Cl)cc1 (configuration not stated)	-0.2	23.8*	8.8	-15.2
O=C(NNC(=S)Nc1ccc(Cl)c(Cl)c1)c1cccc([N+](=O)[O-])c1	4.1	21.5*	-48.9	-23.0
Cc1ccc(C(=O)Nn2c(O)c(C=C3N=c4ccccc4=N3)sc2=S)cc1	8.2	26.9*	2.6	-4.8
